# Shown are actives, neighbours in structure and some others; about 2.1% of the full set was active somewhere.
# TPT1 inhibitor = Candida albicans TPT1 enzyme inhibitors, primary screen, biochemical, fluorescence polarization; tRNA 2'-phosphotransferase TPT1 (Candida albicans SC5314); recombinant caTPT1, FP RNA substrate dephosphorylation; inhibition, % at 5 µM; 0.81% of 300,000 active;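 active means inhibition above the mean of all tested compounds plus 3 SD, set per screening campaign, cut at about 24% in these data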;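 further: plate controls were DMSO alone for no effect and ferristatin control at 100 nM for full effect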
# Rpn11 block = Rpn11 (PSMD14) deubiquitinase inhibitors, primary screen, biochemical, fluorescence polarization, uHTS; human 26S proteasome, Ub4-pepOG fluorescence polarization; 20S core pre-blocked with epoxomicin; inhibition, % at 20 µM; 0.59% of 360,000 active;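 active means inhibition at 20 µM, scaled to each plate's controls, above about 33%, limit read from the data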
# HNF4A DNA FP = change in binding of human HNF4A to DNA, primary screen, biochemical, fluorescence polarization, FITC-DNA | Hepatocyte nuclear factor 4-alpha (Homo sapiens), P41235 | 0.3% of 360,000 active | 1 h | activity change, % at 10 µM; in the data active means activity change above about 30%, passing the limit was not always enough
# Myeloid diff 2 = induction of myeloid progenitor differentiation, primary screen, cell-based, flow cytometry, MLPCN library; ER-HoxA9 myeloid progenitors, lysozyme-GFP differentiation; calls only at 10 µM; 1% of 360,000 active;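 active means normalized GFP-positive differentiation at or above the plate's own cutoff, the solvent-only control mean plus 3 SD; inconclusive means no clear call, values can overlap the other calls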;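 further: cells exposed to compound for four days before flow analysis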
# Rpn11 confirm = Rpn11 (PSMD14) deubiquitinase inhibitors, confirmation, biochemical, fluorescence polarization, single concentration | shares compounds with Rpn11 block | purified human 26S proteasome, Ub4-pepOG fluorescence polarization; proteasome pretreated with epoxomicin | inhibition, % at 20 µM | 29% of 1,900 active | AID 602318, 2012
# MMP-2 inh = MMP-2 enzyme inhibition, confirmation, counter-screen for RPN11 inhibitor project, biochemical, fluorescence, single concentration | inhibition, % at 20 µM | shares compounds with Rpn11 block | AID 602330, 2012 | recombinant MMP-2, FRET peptide cleavage fluorescence | 4% of 1,900 active;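 further: human MMP-2 activated beforehand with APMA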
# Thrombin FP = bovine thrombin protease inhibition, confirmation, counter-screen for Rpn11 inhibitor project, biochemical, fluorescence polarization, single concentration. shares compounds with Rpn11 block. bovine thrombin cleavage of Ub4-pepOG. inhibition, % at 20 µM. 13% of 1,900 active. AID 602333, 2012;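 active means mean inhibition at least 40% at 20 µM, or signal 3 deviations below plate average, so some actives read negative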;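 further: plate controls were thrombin with DMSO for no effect and buffer wells lacking thrombin for full effect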
# Target sequence (P00735 whole entry, looked up): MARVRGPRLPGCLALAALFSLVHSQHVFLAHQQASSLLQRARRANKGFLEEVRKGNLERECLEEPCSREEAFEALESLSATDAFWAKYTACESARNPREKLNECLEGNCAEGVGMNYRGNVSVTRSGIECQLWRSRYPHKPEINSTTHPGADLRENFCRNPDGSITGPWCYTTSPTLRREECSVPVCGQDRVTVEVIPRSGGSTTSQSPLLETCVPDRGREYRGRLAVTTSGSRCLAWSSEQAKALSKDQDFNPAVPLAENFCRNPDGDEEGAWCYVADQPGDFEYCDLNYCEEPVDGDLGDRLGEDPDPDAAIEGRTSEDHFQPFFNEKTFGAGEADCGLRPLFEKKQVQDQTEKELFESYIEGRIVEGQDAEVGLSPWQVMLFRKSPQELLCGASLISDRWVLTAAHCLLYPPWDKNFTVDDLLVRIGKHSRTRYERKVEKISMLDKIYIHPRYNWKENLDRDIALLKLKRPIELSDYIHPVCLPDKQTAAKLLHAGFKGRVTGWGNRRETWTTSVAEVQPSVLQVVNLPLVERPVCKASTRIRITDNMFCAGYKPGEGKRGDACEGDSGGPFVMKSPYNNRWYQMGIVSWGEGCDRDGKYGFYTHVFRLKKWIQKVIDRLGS
# The depositor's hits bear a star; i = inactive; ? = inconclusive; . = no result shown; + = active, no number. Unless noted, no stated cut-off is given here; in the data, active means inhibition above about 40%; inactive means the rest.
SMILES,TPT1 inhibitor,Rpn11 block,HNF4A DNA FP,Myeloid diff 2,Rpn11 confirm,MMP-2 inh,Thrombin FP
O=C(COC(=O)CCc1ccccc1)NNC(=O)c1ccccc1,.,2,4,i,.,.,.
COc1ccc(CCN2C(=O)CCC2(C)c2nnnn2Cc2ccccc2)cc1OC (stereo not given),.,.,-3,i,.,.,.
CCOC(=O)c1sc(Nc2ccc(C)cc2C)nc1C,2,36*,-1,i,-8,17,-22
COc1ccc(-c2cc(C(=O)N(C)Cc3ccc(F)cc3)c3ccccc3n2)cc1OC,0,-8,1,i,.,.,.
Cc1ccc(C(=O)O)cc1-c1ccc(C=C2C(=O)c3ccccc3C2=O)o1,30*,99*,-11,i,16,-43,7
CCc1nnc(NC(=O)CN2CCN(c3ccccc3F)CC2)s1,0,-4,0,i,.,.,.
Brc1ccccc1C1CC(c2ccccc2)=Nc2ccccc2N1 (stereo not given),8,41*,13,i,22,16,15
CCN1/C(=C/c2ccc3cc(C)cc(C)c3[n+]2CC)Sc2cc(C)ccc21,.,170*,151*,?,89*,-93,135*
COc1cc(/C=C2/SC(=Nc3ccc(O)cc3)NC2=O)cc(OC)c1O,13,59*,5,+,1,-24,7
CC1(C)NC(=O)N(CC(O)COc2cc3ccccc3cc2C(=O)N2CCCCC2)C1=O (stereo not given),-2,67*,0,i,-29,-18,-13
CCn1c(=O)cc(C(F)(F)F)[nH]c1=S,-2,53*,-1,i,-2,9,-10
COc1ccc(S(=O)(=O)n2nc(OC(=O)c3cccs3)cc2NC(=O)c2cccs2)cc1,-1,-2,2,i,.,.,.
Cc1cc2c(c(=O)n1CCN(C)C)C(c1ccc(Cl)cc1)C(C#N)=C(N)O2 (stereo not given),-1,-7,5,i,.,.,.
Cc1sc2nc(CSc3ccc([N+](=O)[O-])c(C(F)(F)F)c3)[nH]c(=O)c2c1C,22,41*,21,i,20,-40,-13
COC(=O)CN1C(=O)N/C(=C/c2ccc(OC)cc2)C1=O,-2,8,-6,i,.,.,.
COC(=O)C(C)N1C(=O)S/C(=C\c2cc(C)n(-c3ccccn3)c2C)C1=O (stereo not given),-1,136*,15,i,1,-25,1
CCCCCCCCCCOC(=O)Cn1c(COc2ccc(Cl)cc2)[n+](C)c2ccccc21,-5,52*,13,i,50*,-5,-18
CCOC(=O)c1cc(=O)nc(N)s1,.,-4,-4,i,.,.,.
Cc1ccn2c(NC3CCCCC3)c(-c3cccc(-c4cccc(Cl)c4)c3)nc2c1,1,44*,11,+,11,-40,-4
COc1ccc(S(=O)(=O)N2CCN(c3ccccc3)CC2)cc1,-7,1,-3,i,.,.,.
COc1ccc(CCNc2ccc(C(CC(N)=O)NC(=O)Cc3cccc4ccccc34)cc2[N+](=O)[O-])cc1 (stereo not given),15,42*,33,i,52*,-21,30
CC1SCC(NC(=O)c2ccc(Cl)cc2)CS1 (stereo not given),-3,-1,3,i,.,.,.
Cc1noc(C)c1NC(=O)N(C)C[C@@H]1Oc2ccc(NS(=O)(=O)c3c(C)noc3C)cc2C(=O)N([C@H](C)CO)C[C@H]1C,.,2,-5,i,.,.,.
Cc1ccc(-c2cc(-c3ccc(Cl)cc3)c(C#N)c(N)n2)o1,13,40,12,i,.,.,.
CC(=O)Nc1cc(C(=O)NCCN2CCN(Cc3ccccc3)CC2)ccc1Sc1ccc(C)cc1,0,1,3,i,.,.,.
SMILES,TPT1 inhibitor,Rpn11 block,HNF4A DNA FP,Myeloid diff 2,Rpn11 confirm,MMP-2 inh,Thrombin FP
CCOc1cc(/C=C2\SC(=O)N=C2N)ccc1O,15,51*,12,i,22,2,1
S=c1[nH]nc(C23CC4CC(CC(C4)C2)C3)n1Cc1ccco1,-1,0,1,i,.,.,.
N#Cc1cc([N+](=O)[O-])ccc1NC(=O)CSc1n[nH]c(=O)[nH]c1=O,.,-4,19,i,.,.,.
NC(N)=NCCCS(=O)(=O)Nc1ccc(Nc2c3ccccc3nc3cc([N+](=O)[O-])ccc23)cc1,.,73*,-25,.,-13,-35,48*
Clc1ccc(Nc2nc3ccccc3n3nnnc23)cc1,-4,44*,4,i,11,-23,-3
CC(C)C(=O)NC(c1ccccc1)c1cc([N+](=O)[O-])c2cccnc2c1O (stereo not given),1,45*,-6,i,47*,43*,-1
CCN(CC)C(=O)CNC(=O)Cc1ccc(Cl)cc1,0,-1,2,i,.,.,.
CCC(CO)Oc1cc(NC(=O)c2ccc(N)cc2)c2ncn(C(C)C)c2c1 (stereo not given),.,43*,2,i,44*,13,-4
Cc1ccc(OCCNC(=O)CCNS(=O)(=O)c2ccc3ccccc3c2)cc1,.,-3,0,i,.,.,.
Cc1ccc(C(C)(O)CS(=O)(=O)Cc2ccccc2)cc1 (stereo not given),-1,2,7,.,.,.,.
CC(OC(=O)c1cccnc1Cl)C(=O)NCc1ccccc1 (stereo not given),.,3,2,i,.,.,.
CCC(=O)NC(c1cccs1)c1cc([N+](=O)[O-])c2cccnc2c1O (stereo not given),0,40*,-2,i,48*,27,-20
CCOC(=O)c1cc(-c2ccc(N3CCOCC3)cc2)nn1-c1ccccc1,-1,6,-4,i,.,.,.
CN(C)S(=O)(=O)c1cccc(C(=O)N2CCN(Cc3ccccc3)CC2)c1,-2,109*,-32,i,-6,-12,-8
O=C(/C(=C/c1cccnc1)n1ccnc1)c1ccc(Cl)cc1Cl,-2,-14,1,i,.,.,.
COCCN1C(=O)c2oc3cc(C)c(C)cc3c(=O)c2C1c1cccc(O)c1 (stereo not given),2,0,1,i,.,.,.
Cc1ccc2nc(-c3ccc(NC(=O)c4ccco4)cc3)[nH]c2c1,-1,67*,2,i,8,-96,-8

# Screening data: PubChem BioAssay, several laboratories
